Sampled rows, rich in hits. Any-hit rate of the full collection: about 3.1%.
RAD54 inh – RAD54 (human) branch migration inhibition; 360,000 tested, 0.14% active; RAD54 Holliday junction branch migration, FAM/BHQ fluorescence; inhibition, % at 10.4 µM; Q92698;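 active means mean normalized replicate activity at least 40 and at least half of replicates scoring 40 or more; inconclusive means only one of the two criteria met; inactive means mean below 40 and under half of replicates reaching 40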;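 further: 0% = median of neutral control wells and 100% = median of positive control wells; inhibitors cause a drop in the FAM fluorescence signal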
DENV2 CPE – DENV2-induced cell death inhibition | DENV2-infected cells, cytopathic effect rescue, plate reader | CPE inhibition, % at 9.99 µM | 350,000 tested, 1.7% active | AID 651640; in the data active means CPE inhibition above about 20%, passing the limit was not always enough; inconclusive means no clear call, values can overlap the other calls; tested in BHK-21 cells;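 further: 0% = median of neutral control wells and 100% = median of positive control wells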
GSIS activator – primary screen for activators of insulin secretion dependent on glucose, INS-1E cells, GLuc reporter luminescence. INS-1E GLuc reporter insulin secretion, 2-3 h. activation, % at 16.6 µM. 370,000 tested, 0.61% active. AID 743287;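 active means lowest replicate activation of at least 40%, so every replicate reaches that level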;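 further: 0% = median of neutral control wells and 100% = median of IBMX positive control wells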
RAD52 inh – blocks human RAD52 DNA annealing | P43351 | recombinant RAD52 DNA annealing, FRET fluorescence | inhibition, % at 18.7 µM | 360,000 tested, 0.46% active;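 active means every replicate showing at least 50% inhibition; inconclusive means mean inhibition at least 50% but not in every replicate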
dFosB activator – enhances mouse delta FosB homodimer DNA binding. P13346. purified delta FosB, TAMRA-CDK5 oligo fluorescence polarization; percent of positive-control signal above neutral wells. activation, % at 25 µM. 340,000 tested, 0.99% active. AID 493131;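 active means mean activation above about 17%, with every replicate also reaching it, limit read from the data, passing the limit was not always enough; inconclusive means only one of the two conditions met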
MLL AF4-AF9 inh – MLL-AF4/AF9 protein interaction inhibition. AlphaScreen, biotin-AF4 peptide binding to FLAG-AF9. P42568. 350,000 tested, 0.47% active. inhibition, % at 10 µM;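 active means every replicate reaching a set inhibition limit, whatever the replicate mean, cut at about 25% in these data; inconclusive means mean inhibition reaches that limit but some replicates miss it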;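 further: 0% = plate neutral control median and 100% = total signal loss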
Target sequence (P42568 whole entry, looked up): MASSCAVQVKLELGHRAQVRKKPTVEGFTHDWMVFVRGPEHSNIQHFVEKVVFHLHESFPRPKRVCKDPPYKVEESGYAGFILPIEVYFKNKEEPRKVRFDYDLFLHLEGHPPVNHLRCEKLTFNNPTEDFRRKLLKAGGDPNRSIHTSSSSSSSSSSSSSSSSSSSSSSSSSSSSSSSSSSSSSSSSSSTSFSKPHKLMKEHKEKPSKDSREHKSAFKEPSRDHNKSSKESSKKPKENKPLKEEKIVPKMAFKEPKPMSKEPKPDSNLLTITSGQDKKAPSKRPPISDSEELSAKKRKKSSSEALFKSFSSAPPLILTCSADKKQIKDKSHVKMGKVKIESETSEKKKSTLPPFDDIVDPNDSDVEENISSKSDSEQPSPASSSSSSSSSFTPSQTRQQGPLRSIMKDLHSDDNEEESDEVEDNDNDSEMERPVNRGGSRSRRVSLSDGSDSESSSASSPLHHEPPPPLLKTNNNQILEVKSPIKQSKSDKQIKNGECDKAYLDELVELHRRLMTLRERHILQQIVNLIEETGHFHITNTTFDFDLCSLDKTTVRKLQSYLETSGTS
* marks the source's active call; other numbers are inactive results; u = inconclusive; x = not tested or not shown.

SMILES | RAD54 inh | DENV2 CPE | GSIS activator | RAD52 inh | dFosB activator | MLL AF4-AF9 inh
CCc1ccc2cc(F)cc(F)c2n1 | 5.9 | -3.8 | 6.8 | 3.2 | x | -1.0
C[C@H](CO)N1C[C@H](C)[C@H](CN(C)C(=O)c2ccccc2)OCCCC[C@H](C)Oc2ccc(NC(=O)CCCCCC(=O)Nc3ccccc3N)cc2C1=O | 6.3 | 13.2 | 4.6 | -43.1 | x | 3.1
Cc1cccc([C@@H]2[C@@H]3C(=O)N(Cc4ccccc4)C(=O)[C@@H]3[C@]3(Cc4ccccc4)C(=O)N(c4ccc(C(F)(F)F)cc4)C(=O)N23)c1 | 5.3 | 102.4* | 7.3 | -6.1 | -8.8 | 13.8
O=C(CCCC(=O)c1ccccc1)NCc1ccccc1 | -16.4 | 3.5 | 40.0* | -6.6 | -2.4 | -2.4
CCOC(=O)C1=C(CS(=O)(=O)c2ccccc2)NC(=O)NC1c1ccc(OC)c(OC)c1 (stereo not drawn) | -0.2 | -0.3 | 5.3 | -22.9 | -5.1 | 5.5
COc1ccc(-c2cc(N3C(=O)Nc4ccccc4N3O)n[nH]2)cc1OC | x | 37.5* | 5.0 | -12.9 | 4.3 | -6.5
O=C(Nc1ccccc1F)N1CCCCN2[C@H](CO)[C@@H](c3ccc(C4=CCCCC4)cc3)[C@H]2C1 | -11.1 | 3.0 | x | 55.8* | x | 19.1
C[C@@H]1CN([C@H](C)CO)C(=O)Cc2cc(NS(=O)(=O)c3ccc(Cl)cc3)ccc2O[C@@H]1CN(C)CC1CCCCC1 | 2.5 | 48.9* | 3.8 | -7.3 | x | 6.4
C[C@@H]1CN([C@H](C)CO)C(=O)c2cccc(NC(=O)c3ccc(-c4nccs4)cc3)c2O[C@H]1CN(C)S(C)(=O)=O | 2.5 | 1.9 | 11.5 | 10.5 | x | -1.3
COc1ccc(C(=O)Nc2ccccc2C(=O)NCc2cccnc2)cc1OC | -3.4 | 3.6 | 40.9* | -8.4 | -8.7 | -0.9
CCC(=O)N1CC2(C1)CN(C(=O)Nc1ccc(F)cc1)[C@H](CO)c1c2c2ccc(OC)cc2n1C | x | 79.8* | -32.1 | x | x | -4.0
O=C(Nc1ccc2c(c1)[C@H]1C[C@H](CC(=O)N3CCOCC3)O[C@H](CO)[C@H]1O2)C1CCOCC1 | 4.7 | 19.6 | 10.1 | -5.1 | x | 0.3
Cc1noc(C)c1S(=O)(=O)Nc1ccc2c(c1)C(=O)N([C@@H](C)CO)C[C@@H](C)[C@@H](CN(C)C(=O)CCC(F)(F)F)OCCCC[C@@H](C)O2 | 1.4 | -4.1 | -7.8 | -1.8 | x | 0.6
CCCNC(=O)N1C[C@H](C)[C@@H](OC)CN(C)C(=O)c2cc(NC(=O)CC)ccc2OC[C@@H]1C | 8.1 | 19.6 | 4.1 | -2.1 | x | -1.4
C[C@H]1CCCCO[C@H](CN(C)Cc2ccc3c(c2)OCO3)[C@@H](C)CN([C@@H](C)CO)C(=O)c2cc(NC(=O)Nc3ccccc3)ccc2O1 | -7.4 | 1.4 | -38.2 | 56.3* | x | 12.3
CCNC(=O)Nc1ccc2c(c1)C(=O)N(C)[C@@H]1CC[C@H](CC(=O)NCc3ccccc3F)O[C@@H]1CO2 | -1.4 | u | -11.0 | -4.4 | x | -0.4
CC/C(=C\c1ccc(N(C)C)cc1)c1ccncc1 | x | 5.4 | 1.5 | -26.5 | 5.2 | 27.6*
COc1ccccc1NC(=O)N[C@H]1CC[C@@H](CCNS(=O)(=O)c2ccc(Cl)cc2)O[C@H]1CO | -15.0 | 20.5* | -5.2 | 0.2 | x | 2.1
CS(=O)(=O)N1CC2(C1)[C@@H](c1ccccc1)[C@@H](CO)N2CCC(F)(F)F | x | 20.5* | 9.9 | 0.4 | x | -1.6
O=C(NCC1CCCO1)C1CCC(N2C(=O)c3ccccc3C2=O)CC1 (stereo not drawn) | -11.9 | x | 80.6* | x | -4.4 | x
CC1CN(c2nn3c(=O)c4ccccc4nc3c3ccccc23)CC(C)O1 (stereo not drawn) | x | x | x | x | -96.7 | x
Cc1csc(Sc2nc3c(c(=O)[nH]c(=O)n3C)n2Cc2ccccc2Cl)n1 | 8.1 | x | x | x | -6.0 | x
COc1ccc(CN2CC3(CN(Cc4ccccc4OC)C3)c3c([nH]c4cc(OC)ccc34)[C@H]2CO)cc1 | x | 14.9 | -0.5 | 11.3 | x | 14.0
C/C=C/c1ccc2c(c1)[C@H]1[C@H](CCN1S(=O)(=O)c1ccccc1F)[C@H](CO)N2 | 3.8 | 25.5* | 5.8 | x | x | x
O=C(C[C@@H]1C=C[C@H](NC(=O)C2CCC2)[C@@H](CO)O1)Nc1nccs1 | -4.6 | 1.4 | 0.9 | -3.2 | x | 1.1
SMILES | RAD54 inh | DENV2 CPE | GSIS activator | RAD52 inh | dFosB activator | MLL AF4-AF9 inh
COc1cccc(-c2ccc3c(c2)[C@@H]2[C@@H](CCN2C(=O)Cc2ccccc2)[C@H](CO)N3)c1 | -0.8 | -24.7 | 5.9 | -9.2 | x | 5.9
COCC(=O)Nc1ccc2c(c1)C(=O)N(C)C[C@H](OC)[C@@H](C)CN(Cc1ccccc1)[C@@H](C)CO2 | 1.8 | 26.2* | -12.6 | -2.8 | x | 4.0
C[C@@H]1CN([C@H](C)CO)C(=O)c2cc(NC(=O)Nc3ccc(F)cc3)ccc2O[C@@H]1CN(C)C(=O)Nc1ccc(F)cc1 | 7.3 | x | -1.7 | 13.4 | x | 2.3
CS(=O)(=O)N1[C@@H]2c3ccc(-c4ccccc4F)c(=O)n3C[C@@H]2[C@@H](CO)[C@@H]1C(=O)NCC1CC1 | x | -4.2 | 1.9 | -10.3 | x | -5.4
COc1ccc([C@H]2/C=C\CN(C(=O)c3ccc(C)cc3)[C@@H](C)C(=O)N2Cc2ccc(F)cc2)cc1 | -7.2 | 125.4* | -9.6 | -28.5 | -5.1 | 1.8
Cc1ccc(C)c(S(=O)(=O)Nc2ccc(C(=O)N3CCC3)cc2)c1 | 0.8 | 18.2 | 43.0* | -7.1 | -7.8 | -1.9
COc1cccc(C#Cc2ccc([C@@H]3[C@H](CO)N4C(=O)CN(C(=O)Cc5cccnc5)C[C@@H]34)cc2)c1 | x | 0.6 | -2.7 | -4.4 | x | 1.1
COc1ccc(OC)c(-c2nnc3n2N=C(c2ccc(OC)c(OCC4CC4)c2)CS3)c1 | -1.1 | x | x | x | -17.4 | x
COc1ccc(-c2ccc3n(c2=O)C[C@H]2[C@H](CO)[C@@H](C(=O)NCCN4CCCC4)N(C)[C@@H]32)cc1 | x | -2.1 | 4.9 | 0.3 | x | 3.4
CC(C)NC(=O)Nc1ccc2c(c1)CC(=O)N([C@@H](C)CO)C[C@H](C)[C@@H](CN(C)C(=O)Nc1cccc3ccccc13)O2 | 3.7 | 7.0 | -12.2 | 7.8 | x | -5.1
Cc1ccc2oc(-c3cccc(NC(=O)Cc4cccs4)c3)nc2c1 | -4.2 | x | 64.7* | x | u | x
Cc1ccc2ccc(C(Nc3ccccc3)c3ccc(F)cc3)c(O)c2n1 (stereo not drawn) | x | -2.4 | 7.9 | -20.9 | x | 11.5
COc1ccc([C@H]2/C=C\CN(C(=O)CC(C)(C)C)[C@@H](C)C(=O)N2Cc2ccc(F)cc2)cc1 | -4.7 | -9.2 | -30.5 | -20.4 | -6.8 | x
O=C(Nc1cccc(F)c1)c1ccc(S(=O)(=O)N2CCCCC2)cc1 | 3.0 | 113.8* | 15.1 | -4.4 | -8.7 | -0.3
CN1c2ccc(Br)cc2[C@H]2[C@H](CCN2C(=O)C2CCCC2)[C@@H]1CO | x | -8.6 | 8.8 | -16.4 | x | 1.2
CC(C)NC(=O)N(C)C[C@@H]1Oc2ccc(NC(=O)C3CCCCC3)cc2CC(=O)N([C@@H](C)CO)C[C@H]1C | 7.3 | 1.1 | 17.2 | 11.7 | x | -2.6
COc1ccc2c3c([nH]c2c1)[C@@H](CO)N(C(=O)c1ccncc1)CC31CN(C(=O)c2ccncc2)C1 | x | -3.9 | 10.2 | 8.9 | x | -3.2
COc1ccc2c3c([nH]c2c1)[C@@H](CO)N(Cc1ccccn1)CC31CN(C(C)=O)C1 | x | x | 4.7 | x | x | x
C[C@H]1CN([C@@H](C)CO)C(=O)c2cc(C3=CCCC3)cnc2O[C@@H]1CN(C)C(=O)NC1CCCC1 | 1.6 | -1.8 | 8.6 | 6.7 | x | -24.0
O=C1c2ccccc2S(=O)(=O)c2cc(C(=O)N3CCN(c4ccc(Cl)cn4)CC3)ccc21 | 8.6 | 42.4* | -3.9 | -15.4 | -3.1 | 1.6

Source: PubChem
